# Measured values from PubChem BioAssay (EPA / NIEHS).
# Calls of active or inactive are those of the source. How the source made its calls: active means hit-call score of the fitted dose curve at least 0.9, where 1 is the maximum; inactive means score below 0.9.
# Experiment: CEETOX_H295R_MTT_cell_viability: Viability Assessment in the CeeTox HT-H295R MTT Assay (AID 2283718);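 on AC50: curve fitted both ways so AC50 may mark viability loss or gain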
# Procedure: CEETOX_H295R is a cell-based, multiplexed-readout assay that uses H295R, a human adrenal gland cell line, with measurements taken at 48 hours after chemical dosing in a 96-well plate.CEETOX_H295R_MTT_cell_viability is one of 23 assay component(s) measured or calculated from the CEETOX_H295R assay. It is designed to make measurements of cell number, a form of viability reporter, as detected with […] signals by MTT cytotoxicity assay technology.The assay component endpoint CEETOX_H295R_MTT_cell_viability was analyzed with bidirectional fitting relation to DMSO as the negative control and baseline of activity. Using a type of viability reporter in the MTT cytotoxicity assay, gain or loss-of-signal activity can be used to monitor cellular processes to understand changes in proliferation. To generalize the intended target to other relatable targets, this assay endpoint is annotated to cell cycle, where the subfamily is proliferation.
# Cell culture and media preparation procedures were conducted in accordance with OECD Test No. 456 guidelines, with minor modifications. H295R cells (ATCC CRL-2128) were expanded for 5 passages and frozen in batches in liquid nitrogen. Prior to the steroidogenesis assay, H295R cells were thawed and passed at least 4 times. The maximum passage was 10. Cells were maintained in a 1:1 mixture of DMEM/F12 supplemented with 5ml/L ITS+ Premix (BD Bioscience) and 12.5 ml/L Nu-Serum (BD Bioscience). After seeding cells into 96-well plates at 50-60% confluency, cells were allowed to adhere overnight. Prior to chemical testing, culture medium was replaced with 175 uL medium containing 10 uM forskolin to stimulate steroidogenesis for 48 hours. Following prestimulation, forskolin medium was replaced with medium containing test chemical solubilized in DMSO (ensuring a final concentration of 0.1% DMSO). Test chemicals were incubated for 48 hours, then the medium was removed and split into 2 vials containing approximately 75uL each, and stored at -80 C prior to hormone analysis. For steroid quantification, media samples were shipped to OpAns, LLC (Durham, NC) on dry ice, and samples were thawed to room temperature prior to liquid-liquid extraction. Steroid hormones were extracted from media samples using methyl tertbutyl ether (MTBE). An extra derivatization with dansyl chloride was included for estrogen (estrone and estradiol) detection only. Steroid hormones were separated by HPLC, eluted using a reverse phase C18 gradient with electrospray positive ionization, followed by quantification by tandem mass spectrometry (MS/MS). Data were acquired on a MassHunter Workstation Acquisition version B03.01 (Agilent Technologies, Inc.) and processed using MassHunter Quantitative Analysis for QQQ. Accuracy was determined for each hormone analyte from 3 standards to determine upper and lower limits of quantification (ULOQ and LLOQ, respectively) using a 7-point standard curve. Precision and accuracy of the extraction and quantification methods were calculated as the percent relative standard deviation (%RSD) of the spiked standards and percent spiked standard recovered, respectively. The goal was to achieve 100% accuracy (i.e., recover all spiked-in standard at quantification with minimal loss during run time) and good precision (i.e., have %RSD <15% to ensure reproducibility). Test medium was removed following chemical exposure, and cell viability was evaluated in the same wells by MTT. MTT procedures were as follows: after removal of test medium, 500 uL of 0.5 mg/ml of 3-[4,5-dimethylthiazol-2-y]2,5-diphenyltetrazoliumbromide solution was added to the cells. Following a 4-hour incubation at 37 C and 5% CO2 to allow formazan-crystal formation, the MTT solution was removed and blue formazan salt crystals were solubilized using 500uL anhydrous isopropanol with shaking for 20 minutes. Absorbance was read at 570 and 650nm using a Packard Fusion microplate reader. […]
SMILES,outcome,AC50
C1=CCCC1,inactive,–
CCOC(=O)Cc1cccc2ccccc12,inactive,–
CCCCC/C=C\CCC=O,inactive,–
S=C(NC1CCCCC1)NC1CCCCC1,inactive,–
Oc1ccc(Cl)cc1Cc1cc(Cl)ccc1O,inactive,–
COc1ccc2nc(N)sc2c1,inactive,–
C=COCCCC,inactive,–
COC(=O)c1c(C)cc(O)c(C)c1O,inactive,–
CN(C)c1ccc(C(=N)c2ccc(N(C)C)cc2)cc1,–,1.8 nM (active)
O=C(Nc1ccccc1SSc1ccccc1NC(=O)c1ccccc1)c1ccccc1,inactive,–
CCCCCCCCCCCCCOP(=O)(O)O,inactive,–
C#CC1(O)CC[C@H]2[C@@H]3CCC4=CCCC[C@@H]4[C@H]3CC[C@@]21C (some centres not stated),inactive,–
COCc1c(C(C)C)nc(C(C)C)c(/C=C/[C@@H](O)C[C@@H](O)CC(=O)O)c1-c1ccc(F)cc1,inactive,–
O=C(C=Cc1ccccc1)OCc1ccccc1,inactive,–
CO[Si](CCC1CCC2OC2C1)(OC)OC (configuration not stated),inactive,–
Cc1ccc(C(C)c2ccc(C)c(C)c2)cc1C,inactive,–
CCCCNc1ccc(NCCCC)c2c1C(=O)c1ccccc1C2=O,inactive,–
